These results are taken from PubChem BioAssay (NCI).

This is part of a sample that, as a whole, favours compounds with a hit. Of some 79,000 tested, about 15% had one in any assay. Active and inactive are the calls of the source. Rule as the data show it: active = growth inhibition above about 70%; inactive = the rest.

Assay [1] in a line: NCI Yeast Anticancer Drug Screen. Data for the rad50 strain (AID 155).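 Also: 0% = growth of vehicle-only cultures of the same strain.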 Particulars: S. cerevisiae rad50 strain growth inhibition, stronger effect = higher value. A digest of the protocol: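 Readout: growth inhibition relative to vehicle-treated cultures. Compound exposure was carried out in a genetically defined yeast strain deficient in DNA damage repair.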
Assay [2] in a line: NCI Yeast Anticancer Drug Screen. Data for the mec2-1 strain (AID 157). The following applies: S. cerevisiae mec2-1 strain, stronger effect = higher value. A digest of the protocol: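 Each compound was tested on mec2-1 yeast, a strain altered in DNA damage repair or cell cycle control. Growth inhibition is reported relative to vehicle.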
Assay [3] can be described thus: NCI Yeast Anticancer Drug Screen. Data for the sgs1 mgt1 strain (AID 161).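 Also: 0% = growth of cultures given vehicle only.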 Particulars: S. cerevisiae sgs1 mgt1 strain, stronger effect = higher value. A digest of the protocol: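 Genetically altered yeast, compound exposure, growth inhibition relative to vehicle.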
The nature of assay [4]: NCI Yeast Anticancer Drug Screen. Data for the cln2 rad14 strain (AID 165).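 Also: 0% = growth equal to vehicle treated cultures.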 Particulars: S. cerevisiae cln2 rad14 strain, stronger effect = higher value. Summed up: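 Test compounds were added to cln2 rad14 yeast cultures; inhibition of growth was then determined by comparison with vehicle treatment.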
Assay [5] in a line: NCI Yeast Anticancer Drug Screen. Data for the bub3 strain (AID 167). Particulars: S. cerevisiae bub3 mutant strain, stronger effect = higher value. A digest of the protocol:
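Readout: yeast growth inhibition, expressed relative to vehicle-only wells. The test organism is a mutant strain from a panel with lesions in DNA repair or checkpoint genes.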

Assay [6] can be described thus: NCI Yeast Anticancer Drug Screen. Data for the mlh1 rad18 strain (AID 175). Particulars: S. cerevisiae mlh1 rad18 strain growth inhibition, stronger effect = higher value. A digest of the protocol: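 Inhibition values reflect reduced growth of mutant yeast versus vehicle-treated controls following compound exposure; the mutations affect DNA damage repair.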
Setting [7] is: at 5.0 µM (retest, dose inferred, filed as 0.5).
The mark [8] stands for this setting: at 50.0 µM (retest, dose inferred, filed as 5.0).

With `CC(=O)OC1CCCc2c1nc1ccccc1[n+]2[O-]` (configuration not stated), the growth inhibition was 10% (inactive) in assay [1] (setting [7]); -2% (inactive) in assay [1] (setting [8]); 8.6% (inactive) in assay [1] (at 50.0 µM); 10% (inactive) in assay [2] (setting [7]); 0% (inactive) in assay [2] (setting [8]); 4.55% (inactive) in assay [2] (at 50.0 µM). For the same molecule, the growth inhibition in assay [3] (setting [7]) is 6% (inactive); in assay [3] (setting [8]), 1% (inactive); in assay [3] (at 50.0 µM) it was 0.5% (inactive); in assay [4] (setting [7]) it was 3% (inactive); in assay [4] (setting [8]), -3% (inactive); in assay [4] (at 50.0 µM) it was 28.6% (inactive). In addition, the growth inhibition in assay [5] (setting [7]) is 15% (inactive); in assay [5] (setting [8]), 4% (inactive); in assay [5] (at 50.0 µM), -10.5% (inactive); in assay [6] (setting [7]) it was 11% (inactive); in assay [6] (setting [8]), -5% (inactive); in assay [6] (at 50.0 µM) it was 5.7% (inactive).
Turning to `CCCC(=O)Oc1ccc(-c2ccc(Br)cc2)cc1`, the growth inhibition in assay [1] (setting [7]) is 4% (inactive); in assay [1] (setting [8]) it was 93% (active); in assay [1] (at 50.0 µM) it was 92.8% (active); in assay [2] (setting [7]), 11% (inactive); in assay [2] (setting [8]) it was 93% (active); in assay [2] (at 50.0 µM), 93.6% (active). In addition, the growth inhibition was 3% (inactive) in assay [3] (setting [7]); 88% (active) in assay [3] (setting [8]); 88.8% (active) in assay [3] (at 50.0 µM); -6% (inactive) in assay [4] (setting [7]); 93% (active) in assay [4] (setting [8]); 90.2% (active) in assay [4] (at 50.0 µM). In addition, the growth inhibition in assay [5] (setting [7]) is 39% (inactive); in assay [5] (setting [8]), 95% (active); in assay [5] (at 50.0 µM) it was 89.8% (active); in assay [6] (setting [7]), -7% (inactive); in assay [6] (setting [8]) it was 94% (active); in assay [6] (at 50.0 µM) it was 95.8% (active).
Turning to `Cc1cc(O)c(/C=N/c2nc(-c3cccc([N+](=O)[O-])c3)cs2)c(=O)o1`, the growth inhibition in assay [1] (setting [7]) is 40% (inactive); in assay [1] (setting [8]), 99% (active); in assay [1] (at 50.0 µM) it was 37.9% (inactive); in assay [2] (setting [7]), 42% (inactive); in assay [2] (setting [8]), 100% (active); in assay [2] (at 50.0 µM) it was 30% (inactive). Moreover, the growth inhibition in assay [3] (setting [7]) was 52% (inactive); in assay [3] (setting [8]), 100% (active); in assay [3] (at 50.0 µM), 51.2% (inactive); in assay [4] (setting [7]) it was 22% (inactive); in assay [4] (setting [8]), 99% (active); in assay [4] (at 50.0 µM), 31% (inactive). Moreover, the growth inhibition was 51% (inactive) in assay [5] (setting [7]); 100% (active) in assay [5] (setting [8]); 37.7% (inactive) in assay [5] (at 50.0 µM); 54% (inactive) in assay [6] (setting [7]); 99% (active) in assay [6] (setting [8]); 63.6% (inactive) in assay [6] (at 50.0 µM).
For the molecule `CCc1cccc(C(C)C)c1N1C(=O)C(=O)C(c2nc3ccccc3s2)C(=O)C1=O`, the growth inhibition was 65% (inactive) in assay [1] (setting [7]); 65% (inactive) in assay [1] (setting [8]); 85.2% (active) in assay [1] (at 50.0 µM); 23% (inactive) in assay [2] (setting [7]); 23% (inactive) in assay [2] (setting [8]); 87.3% (active) in assay [2] (at 50.0 µM). The growth inhibition in assay [3] (setting [7]) is 71% (active); in assay [3] (setting [8]), 71% (active); in assay [3] (at 50.0 µM) it was 83.8% (active); in assay [4] (setting [7]), 51% (inactive); in assay [4] (setting [8]), 51% (inactive); in assay [4] (at 50.0 µM), 85% (active). Also, the growth inhibition in assay [5] (setting [7]) was 34% (inactive); in assay [5] (setting [8]) it was 34% (inactive); in assay [5] (at 50.0 µM), 86% (active); in assay [6] (setting [7]), 36% (inactive); in assay [6] (setting [8]) it was 36% (inactive); in assay [6] (at 50.0 µM), 88.2% (active).
Turning to `c1csc(-c2nnc(C34CC5CC(CC(C5)C3)C4)o2)c1`, the growth inhibition is -31% (inactive) in assay [1] (setting [7]); 93% (active) in assay [1] (setting [8]); 61.5% (inactive) in assay [1] (at 50.0 µM); -12% (inactive) in assay [2] (setting [7]); 95% (active) in assay [2] (setting [8]); 55.3% (inactive) in assay [2] (at 50.0 µM). Further, the growth inhibition in assay [3] (setting [7]) was -24% (inactive); in assay [3] (setting [8]) it was 97% (active); in assay [3] (at 50.0 µM) it was 83.3% (active); in assay [4] (setting [7]), -2% (inactive); in assay [4] (setting [8]), 76% (active); in assay [4] (at 50.0 µM), 7.3% (inactive). The growth inhibition is -10% (inactive) in assay [5] (setting [7]); 98% (active) in assay [5] (setting [8]); 86.3% (active) in assay [5] (at 50.0 µM); -12% (inactive) in assay [6] (setting [7]); 98% (active) in assay [6] (setting [8]); 65.3% (inactive) in assay [6] (at 50.0 µM).
In the case of `CC1=C(C)C(=O)C(C(C)(C)CC(=O)n2cc(F)c(=O)[nH]c2=O)=C(C)C1=O`, the growth inhibition is 24% (inactive) in assay [1] (setting [7]); 87% (active) in assay [1] (setting [8]); 93.5% (active) in assay [1] (at 50.0 µM); 22% (inactive) in assay [2] (setting [7]); 98% (active) in assay [2] (setting [8]); 97.5% (active) in assay [2] (at 50.0 µM). Besides, the growth inhibition was 56% (inactive) in assay [3] (setting [7]); 95% (active) in assay [3] (setting [8]); 97.2% (active) in assay [3] (at 50.0 µM); 11% (inactive) in assay [4] (setting [7]); 46% (inactive) in assay [4] (setting [8]); 41.6% (inactive) in assay [4] (at 50.0 µM). The growth inhibition in assay [5] (setting [7]) is 0% (inactive); in assay [5] (setting [8]), 63% (inactive); in assay [5] (at 50.0 µM), 1.05% (inactive); in assay [6] (setting [7]), 18% (inactive); in assay [6] (setting [8]), 85% (active); in assay [6] (at 50.0 µM) it was 86.8% (active).
For the molecule `CC(C)(C)c1ccc(C(=O)n2c(=S)oc3ccc(Cl)cc32)cc1`, the growth inhibition in assay [1] (setting [7]) is 50% (inactive); in assay [1] (setting [8]), 85% (active); in assay [1] (at 50.0 µM) it was 65% (inactive); in assay [2] (setting [7]) it was 44% (inactive); in assay [2] (setting [8]) it was 91% (active); in assay [2] (at 50.0 µM), 61.4% (inactive). For the same molecule, the growth inhibition in assay [3] (setting [7]) is 46% (inactive); in assay [3] (setting [8]), 92% (active); in assay [3] (at 50.0 µM) it was 81.8% (active); in assay [4] (setting [7]), 39% (inactive); in assay [4] (setting [8]), 73% (active); in assay [4] (at 50.0 µM), 39.5% (inactive). The growth inhibition in assay [5] (setting [7]) is 43% (inactive); in assay [5] (setting [8]), 64% (inactive); in assay [5] (at 50.0 µM), 59.5% (inactive); in assay [6] (setting [7]) it was 51% (inactive); in assay [6] (setting [8]), 88% (active); in assay [6] (at 50.0 µM), 63% (inactive).
With `CCCCOC(=O)c1ccc(S(=O)(=O)c2ccc(C(=O)OCCCC)cc2)cc1`, the growth inhibition in assay [1] (setting [7]) was 3% (inactive); in assay [1] (setting [8]) it was -6% (inactive); in assay [1] (at 50.0 µM), 1.7% (inactive); in assay [2] (setting [7]), 3% (inactive); in assay [2] (setting [8]), -3% (inactive); in assay [2] (at 50.0 µM) it was 28.4% (inactive). In addition, the growth inhibition is 5% (inactive) in assay [3] (setting [7]); -18% (inactive) in assay [3] (setting [8]); 10% (inactive) in assay [3] (at 50.0 µM); 5% (inactive) in assay [4] (setting [7]); -11% (inactive) in assay [4] (setting [8]); -13.1% (inactive) in assay [4] (at 50.0 µM). In addition, the growth inhibition in assay [5] (setting [7]) is 4% (inactive); in assay [5] (setting [8]) it was -1% (inactive); in assay [5] (at 50.0 µM) it was 77.7% (active); in assay [6] (setting [7]), 2% (inactive); in assay [6] (setting [8]), -3% (inactive); in assay [6] (at 50.0 µM), 11.1% (inactive).
Regarding `O=NNc1ncccc1OCc1ccccc1`, the growth inhibition in assay [1] (setting [7]) is 9% (inactive); in assay [1] (setting [8]), 6% (inactive); in assay [1] (at 50.0 µM) it was 56.9% (inactive); in assay [2] (setting [7]), 6% (inactive); in assay [2] (setting [8]) it was 6% (inactive); in assay [2] (at 50.0 µM), 25.6% (inactive). Besides, the growth inhibition is 9% (inactive) in assay [3] (setting [7]); 14% (inactive) in assay [3] (setting [8]); 0.75% (inactive) in assay [3] (at 50.0 µM); 7% (inactive) in assay [4] (setting [7]); 9% (inactive) in assay [4] (setting [8]); 3.2% (inactive) in assay [4] (at 50.0 µM). The growth inhibition in assay [5] (setting [7]) was 10% (inactive); in assay [5] (setting [8]), 13% (inactive); in assay [5] (at 50.0 µM), -2.9% (inactive); in assay [6] (setting [7]) it was 9% (inactive); in assay [6] (setting [8]), 15% (inactive); in assay [6] (at 50.0 µM), 17.8% (inactive).
